For some of these results: Results with a measured potency or affinity are listed apart.
How the values were obtained:
Parameters in all cases: scale not given: direction of the effect not stated beside the values
[1] = target: Protein translocase subunit SecA (Escherichia coli (strain K12)) (UniProt P10408); assay: Assay to Identify E. coli SecA ATPase Inhibitors; format: functional; details: 30 µM
[2] = target: T1, Ubiquitin-activating enzyme e1, putative (Leishmania donovani (strain BPK282A1)) (UniProt E9BSI1); assay: Leishmania donovani Ubiquitin Activating Enzyme (LdE1); format: functional; details: 30 µM
T1 sequence (whole entry): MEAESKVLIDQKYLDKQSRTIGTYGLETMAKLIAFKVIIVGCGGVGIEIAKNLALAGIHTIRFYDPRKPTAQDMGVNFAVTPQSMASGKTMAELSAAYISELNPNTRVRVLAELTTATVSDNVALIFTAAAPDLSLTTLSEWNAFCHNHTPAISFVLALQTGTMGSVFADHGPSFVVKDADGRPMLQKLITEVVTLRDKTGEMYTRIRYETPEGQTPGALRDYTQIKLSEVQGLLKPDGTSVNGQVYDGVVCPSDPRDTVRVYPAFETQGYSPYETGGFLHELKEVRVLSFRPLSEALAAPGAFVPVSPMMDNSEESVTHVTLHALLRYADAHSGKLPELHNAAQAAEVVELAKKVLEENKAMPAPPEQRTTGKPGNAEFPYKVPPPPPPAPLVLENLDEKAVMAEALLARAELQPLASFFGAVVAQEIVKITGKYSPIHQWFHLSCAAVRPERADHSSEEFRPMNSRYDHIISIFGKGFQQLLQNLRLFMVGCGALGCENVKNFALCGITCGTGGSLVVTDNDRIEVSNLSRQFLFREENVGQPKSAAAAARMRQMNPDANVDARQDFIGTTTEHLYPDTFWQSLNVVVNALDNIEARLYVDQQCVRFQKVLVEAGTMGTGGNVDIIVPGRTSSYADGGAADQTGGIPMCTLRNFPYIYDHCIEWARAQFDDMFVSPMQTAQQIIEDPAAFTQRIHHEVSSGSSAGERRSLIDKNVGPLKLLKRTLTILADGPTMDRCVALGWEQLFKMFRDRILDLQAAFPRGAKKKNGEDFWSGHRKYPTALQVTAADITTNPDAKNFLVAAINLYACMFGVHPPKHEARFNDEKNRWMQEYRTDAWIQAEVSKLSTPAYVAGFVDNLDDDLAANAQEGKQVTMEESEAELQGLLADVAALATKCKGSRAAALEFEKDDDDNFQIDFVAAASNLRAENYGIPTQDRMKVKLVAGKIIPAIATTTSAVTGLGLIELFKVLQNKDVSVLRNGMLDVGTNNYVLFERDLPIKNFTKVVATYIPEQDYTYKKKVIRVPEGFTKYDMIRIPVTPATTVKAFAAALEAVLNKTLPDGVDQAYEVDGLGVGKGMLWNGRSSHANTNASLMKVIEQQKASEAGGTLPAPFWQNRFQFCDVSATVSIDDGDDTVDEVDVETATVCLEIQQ

[3] = target: AMP-activated protein kinase, AMPK (Homo sapiens) (UniProt P54646+O43741+P54619+Q9UGJ0+Q9Y478+Q13131+Q9UGI9); assay: AMP-dependent Kinase enzyme assay. An in vitro enzyme assay that detects ADP turnover that is directly proportional to AMPK activity. This uses naive AMPK that is activated during the assay with MK-8722; format: functional; details: 30 µM
[4] = target: Sialic acid-binding Ig-like lectin 9 (Homo sapiens) (UniProt Q9Y336); assay: Hs-Siglec9 ALPHAscreen SOP 20170721; details: 10 µM
Sialic acid-binding Ig-like lectin 9 (Homo sapiens), sequence (Q9Y336 whole entry): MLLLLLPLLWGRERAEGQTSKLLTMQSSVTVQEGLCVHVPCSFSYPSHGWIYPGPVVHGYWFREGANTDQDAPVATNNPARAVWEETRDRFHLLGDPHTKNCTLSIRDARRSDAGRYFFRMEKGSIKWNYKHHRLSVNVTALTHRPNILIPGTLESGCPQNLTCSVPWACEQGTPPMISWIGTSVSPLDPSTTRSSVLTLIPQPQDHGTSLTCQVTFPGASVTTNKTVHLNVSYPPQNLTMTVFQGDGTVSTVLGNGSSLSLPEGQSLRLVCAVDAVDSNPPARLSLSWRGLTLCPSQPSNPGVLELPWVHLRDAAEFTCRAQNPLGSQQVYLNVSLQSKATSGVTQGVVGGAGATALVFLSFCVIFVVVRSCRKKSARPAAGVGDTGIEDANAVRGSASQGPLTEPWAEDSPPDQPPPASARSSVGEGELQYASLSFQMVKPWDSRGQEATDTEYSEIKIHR

[5] = test system: Trypanosoma cruzi; assay: Trypanosoma cruzi phosphomannomutase and mannose-1-phosphate guanylyltransferase assay; format: functional; details: 10 µM
[6] = target: T2, Arginase-2, mitochondrial (Homo sapiens) (UniProt P78540); assay: in vitro enzyme assay to detect the production of urea directly proportional to the activity of Arginase II; format: functional; details: 33.3 µM; further: in the data most compounds retested in dose-response had high values
T2 sequence (whole entry): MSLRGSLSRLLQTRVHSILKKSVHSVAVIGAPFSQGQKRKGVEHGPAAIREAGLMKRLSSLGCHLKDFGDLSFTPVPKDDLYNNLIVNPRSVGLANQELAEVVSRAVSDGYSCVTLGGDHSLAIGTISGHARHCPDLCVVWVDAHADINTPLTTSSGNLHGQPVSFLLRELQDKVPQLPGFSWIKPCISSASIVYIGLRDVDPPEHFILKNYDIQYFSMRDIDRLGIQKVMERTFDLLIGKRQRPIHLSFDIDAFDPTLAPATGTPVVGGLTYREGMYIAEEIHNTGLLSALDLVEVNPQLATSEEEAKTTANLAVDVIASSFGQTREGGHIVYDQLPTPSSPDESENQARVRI

[7] = target: T3, Proteasome subunit beta (Trypanosoma cruzi) (UniProt O96673); assay: Trypanosoma cruzi proteasome chymotrypsin-like activity (TcProtChymo) assay.; further: in the data most compounds retested in dose-response had high values; format: functional; details: 9.37 µM
T3 sequence (whole entry): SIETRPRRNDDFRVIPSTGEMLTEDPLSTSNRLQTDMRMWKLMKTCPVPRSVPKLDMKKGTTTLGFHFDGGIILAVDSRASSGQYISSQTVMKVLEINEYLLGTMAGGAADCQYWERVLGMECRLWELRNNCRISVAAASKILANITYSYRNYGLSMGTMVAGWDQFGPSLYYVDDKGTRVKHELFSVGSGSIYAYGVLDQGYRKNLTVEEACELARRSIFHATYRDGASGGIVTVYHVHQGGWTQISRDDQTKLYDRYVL

[8] = organism: Homo sapiens; assay: To identify inhibition of the IFN signalling (Jak-Stat) pathway via expression of an eGFP reporter gene under the control of an IFN-stimulated response element (ISRE) containing MxA promoter.; format: functional; details: 30 µM
[9] = target: T4, Tyrosyl-tRNA synthetase, putative (Trypanosoma cruzi (strain CL Brener)) (UniProt Q4DSP6); assay: Trypanosoma cruzi tyrosyl tRNA synthetase (TcYRS) _High Tyrosine SOP; format: functional; details: 30 µM; further: in the data most compounds retested in dose-response had high values
T4 sequence (whole entry): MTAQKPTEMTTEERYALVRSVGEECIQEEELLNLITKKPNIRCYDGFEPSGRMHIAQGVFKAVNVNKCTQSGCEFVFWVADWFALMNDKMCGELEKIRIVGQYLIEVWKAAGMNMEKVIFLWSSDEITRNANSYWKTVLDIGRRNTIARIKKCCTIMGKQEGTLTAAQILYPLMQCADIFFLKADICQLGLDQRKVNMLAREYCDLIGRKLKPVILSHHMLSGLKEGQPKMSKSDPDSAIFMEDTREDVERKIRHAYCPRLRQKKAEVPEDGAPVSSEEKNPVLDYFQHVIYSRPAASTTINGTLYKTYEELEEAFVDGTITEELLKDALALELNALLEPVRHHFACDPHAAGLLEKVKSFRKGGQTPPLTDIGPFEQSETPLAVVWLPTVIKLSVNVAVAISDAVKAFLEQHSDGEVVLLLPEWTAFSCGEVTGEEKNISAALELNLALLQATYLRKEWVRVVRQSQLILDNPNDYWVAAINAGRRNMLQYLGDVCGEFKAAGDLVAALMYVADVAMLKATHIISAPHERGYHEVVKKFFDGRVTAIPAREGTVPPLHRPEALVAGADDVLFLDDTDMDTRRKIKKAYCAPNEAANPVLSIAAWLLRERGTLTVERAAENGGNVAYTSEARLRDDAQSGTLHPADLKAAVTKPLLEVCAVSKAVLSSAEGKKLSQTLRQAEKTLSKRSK

[10] = target: T4, Tyrosyl-tRNA synthetase, putative (Trypanosoma cruzi (strain CL Brener)); assay: Trypanosoma cruzi tyrosyl tRNA synthetase (TcYRS) SOP; format: functional; details: 30 µM
[11] = target: Chromo domain-containing protein 1 (Saccharomyces cerevisiae (strain ATCC 204508 / S288c) (Baker's yeast)) (UniProt P32657); assay: ScCHD-1 Enzyme Inhibition Assay; format: functional; details: 30 µM; further: in the data most compounds retested in dose-response had high values
Chromo domain-containing protein 1 (Saccharomyces cerevisiae (strain ATCC 204508 / S288c) (Baker's yeast)), sequence (P32657 whole entry, the tested form may be a part): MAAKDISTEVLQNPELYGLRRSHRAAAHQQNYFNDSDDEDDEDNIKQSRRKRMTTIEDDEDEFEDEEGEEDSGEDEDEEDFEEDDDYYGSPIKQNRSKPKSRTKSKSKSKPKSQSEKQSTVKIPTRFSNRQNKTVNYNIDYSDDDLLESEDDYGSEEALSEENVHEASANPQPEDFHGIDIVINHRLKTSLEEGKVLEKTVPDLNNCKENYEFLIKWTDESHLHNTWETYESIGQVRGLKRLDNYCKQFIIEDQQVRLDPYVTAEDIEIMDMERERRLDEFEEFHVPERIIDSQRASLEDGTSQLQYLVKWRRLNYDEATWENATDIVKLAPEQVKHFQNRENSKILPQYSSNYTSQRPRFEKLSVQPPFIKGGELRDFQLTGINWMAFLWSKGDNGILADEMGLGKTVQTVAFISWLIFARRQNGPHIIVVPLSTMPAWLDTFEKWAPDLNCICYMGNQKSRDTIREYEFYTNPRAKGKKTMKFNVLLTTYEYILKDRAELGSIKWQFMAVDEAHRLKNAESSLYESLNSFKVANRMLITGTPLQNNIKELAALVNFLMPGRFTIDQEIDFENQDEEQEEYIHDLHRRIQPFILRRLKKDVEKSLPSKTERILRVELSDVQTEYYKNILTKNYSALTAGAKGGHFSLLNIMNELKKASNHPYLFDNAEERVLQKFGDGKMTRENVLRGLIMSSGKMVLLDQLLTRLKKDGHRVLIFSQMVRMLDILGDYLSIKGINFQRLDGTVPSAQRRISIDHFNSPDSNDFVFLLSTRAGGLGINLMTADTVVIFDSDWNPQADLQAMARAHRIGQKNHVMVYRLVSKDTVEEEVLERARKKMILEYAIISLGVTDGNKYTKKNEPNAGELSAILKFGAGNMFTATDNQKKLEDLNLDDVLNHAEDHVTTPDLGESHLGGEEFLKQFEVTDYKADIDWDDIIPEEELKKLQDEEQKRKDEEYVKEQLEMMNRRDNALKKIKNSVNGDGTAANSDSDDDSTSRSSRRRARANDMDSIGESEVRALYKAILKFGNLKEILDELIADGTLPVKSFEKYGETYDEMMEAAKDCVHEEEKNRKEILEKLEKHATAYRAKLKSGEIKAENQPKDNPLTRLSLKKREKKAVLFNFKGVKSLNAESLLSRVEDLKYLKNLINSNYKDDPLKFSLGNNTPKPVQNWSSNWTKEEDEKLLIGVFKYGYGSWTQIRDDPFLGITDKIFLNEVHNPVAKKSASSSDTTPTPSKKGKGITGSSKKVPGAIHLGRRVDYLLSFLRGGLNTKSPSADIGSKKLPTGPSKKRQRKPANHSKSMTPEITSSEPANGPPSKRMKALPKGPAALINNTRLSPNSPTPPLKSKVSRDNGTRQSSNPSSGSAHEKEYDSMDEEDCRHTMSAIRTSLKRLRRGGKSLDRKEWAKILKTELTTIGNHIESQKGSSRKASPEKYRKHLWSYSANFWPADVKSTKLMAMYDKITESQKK

Protein translocase subunit SecA (Escherichia coli (strain K12)), sequence (P10408 whole entry): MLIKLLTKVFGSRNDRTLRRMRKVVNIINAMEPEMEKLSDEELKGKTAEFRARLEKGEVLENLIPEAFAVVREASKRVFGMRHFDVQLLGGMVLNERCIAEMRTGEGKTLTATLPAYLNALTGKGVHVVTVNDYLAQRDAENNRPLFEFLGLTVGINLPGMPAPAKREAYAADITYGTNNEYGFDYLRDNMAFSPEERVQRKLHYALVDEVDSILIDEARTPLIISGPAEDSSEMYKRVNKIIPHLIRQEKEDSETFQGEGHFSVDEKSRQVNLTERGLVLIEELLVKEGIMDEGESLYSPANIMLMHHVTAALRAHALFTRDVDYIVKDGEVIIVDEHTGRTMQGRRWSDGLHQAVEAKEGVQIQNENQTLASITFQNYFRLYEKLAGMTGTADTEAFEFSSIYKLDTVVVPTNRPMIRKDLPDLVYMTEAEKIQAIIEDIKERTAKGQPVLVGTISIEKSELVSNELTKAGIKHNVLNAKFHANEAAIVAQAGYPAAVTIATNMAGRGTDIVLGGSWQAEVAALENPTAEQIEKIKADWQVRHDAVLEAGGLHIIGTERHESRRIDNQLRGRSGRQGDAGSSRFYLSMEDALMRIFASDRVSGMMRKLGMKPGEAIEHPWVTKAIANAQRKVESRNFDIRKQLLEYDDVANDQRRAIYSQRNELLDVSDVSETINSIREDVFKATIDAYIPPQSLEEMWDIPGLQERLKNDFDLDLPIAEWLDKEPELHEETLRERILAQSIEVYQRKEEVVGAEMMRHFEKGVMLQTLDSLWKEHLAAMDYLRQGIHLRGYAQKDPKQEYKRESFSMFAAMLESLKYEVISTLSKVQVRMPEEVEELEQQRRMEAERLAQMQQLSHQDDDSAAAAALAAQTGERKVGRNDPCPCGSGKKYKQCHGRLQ

| Structure (SMILES) | Percent Effect [1] [%] | Percent Effect [2] [%] | Percent Effect [3] [%] | Percent Effect [4] [%] | Percent Effect [5] [%] | Percent Effect [6] [%] | Percent Effect [7] [%] | Percent Effect [8] [%] | Percent Effect [9] [%] | Percent Effect [10] [%] | Percent Effect [11] [%] |
| --- | --- | --- | --- | --- | --- | --- | --- | --- | --- | --- | --- |
| CC(C)c1nc(C(=O)NCCn2ccnc2)nn1-c1cccc(F)c1 | -6 | 15.8 | -4.38 | -4.66 | -3.46 | -6.47 | 1.1 | -1.8 | 1.48 | 6.17 | -5.42 |
| CNc1cc(C2CCCN2Cc2ccccc2C(=O)O)ccn1 (stereo not given) | -4.24 | -6.76 | 3.65 | -0.354 | -1.19 | -0.696 | 7.33 | 7.54 | 8.6 | 11.7 | -11.7 |
| CCNC(c1cccnc1)c1cc(C)cc(C)c1 (stereo not given) | -3.46 | -3.8 | 4.33 | -1.27 | 2.15 | -4.52 | 5.83 | -28.2 | 0 | 5.06 | 2.53 |
| CCCc1n[nH]c(C2CN(C(=O)c3ccco3)CCO2)n1 (stereo not given) | -3.05 | 0 | 2.64 | -8.28 | -1.03 | 2.52 | 8.71 | -11.3 | 0.493 | -1.24 | 13.1 |
| CC(C(N)=O)N(C)CCCc1cc(-c2ccccc2)no1 (stereo not given) | -2.48 | 13.5 | 3.69 | 0.652 | -9.75 | -0.185 | 7.54 | 10.5 | 5.94 | 13.4 | -3.63 |
| O=C(N1CCCC1)N1CCN(CC2CC2)c2ncccc2C1 | -3.07 | 5.33 | 8.78 | -0.324 | -6.69 | 7.69 | 21.8 | 10.6 | 4.25 | 1.28 | -4.2 |
| CCN1CCN(C(=O)CCc2c(C)noc2Cl)CC1 | -4.13 | 10.5 | -2.91 | -3.24 | -9.24 | 4.32 | 5.16 | -6.25 | 3.45 | 6.17 | -1.51 |
| Cc1nc(CNC(=O)NCC(O)c2cccc(Cl)c2)cs1 (stereo not given) | -1.26 | 2.7 | -4.33 | 3.81 | -8.69 | -4.29 | 23.4 | 6.47 | 0.529 | 4.88 | -3.89 |
| O=C(CCc1ccc(=O)[nH]n1)N1CCCC(COc2ccc(F)cc2)C1 (stereo not given) | -2.1 | 1.39 | -1.82 | -3.84 | 1.85 | 2.65 | 16.3 | 5.9 | 6.32 | 12.8 | -1.89 |
| COc1ccc(-c2csc(N)c2C#N)cc1OC | -2.5 | 6.67 | -9.01 | 5.81 | 4.91 | -6.16 | 7.02 | 12.1 | 1.06 | 0 | -1.98 |
| Cc1nn(C)c2cnn(C(C)C(=O)NCc3cccnc3)c12 (stereo not given) | -0.721 | 20 | -1.87 | 5 | 1.18 | -1.58 | 12.8 | 17.9 | 5.29 | 17.9 | -9.71 |
| Cc1noc(Cl)c1CCC(=O)N1CCCCC1Cn1cccn1 (stereo not given) | -5.73 | 5.26 | 1.98 | -0.589 | 1.85 | -2.37 | 9.3 | -6.24 | 3.19 | 5.2 | -7.11 |
| Cc1ccc(C2CCCN2Cc2nc3c(cnn3C)c(=O)[nH]2)cc1C (stereo not given) | -4.42 | 27.9 | -6.55 | -1.46 | 5.19 | -1.52 | 13.8 | 4.19 | 7.39 | 24.1 | -5.15 |
| CN(C)CCNC(=O)c1cnc2c(c1)nc(-c1ccccc1Cl)n2C | -0.258 | 8.11 | -1.84 | 30.9 | 3.81 | 1.74 | 9.36 | 17.4 | 7.53 | 16.1 | -5.45 |
| Cc1ccc(CN2CCc3ncnc(C4CCOC4)c3CC2)s1 (stereo not given) | 1.24 | 10.7 | 1.52 | 6.88 | -2.51 | -41.4 | 5.98 | 18.1 | 5.21 | 25 | -6.72 |
| Cc1nc(NCc2cccnc2)c2c(n1)c(C)nn2C | 0.594 | 7.79 | 5.87 | 8.94 | 2.85 | -12.4 | 7.99 | 31 | 6.45 | 18.5 | -2.21 |
| CCCS(=O)(=O)NCC1CCOc2ccccc2C1 (stereo not given) | -7.2 | 0 | 3.87 | 5.88 | -5.61 | 17.9 | 5.32 | -3.37 | 0 | 6.17 | 3.34 |
| CCOc1cc(C)ccc1NC(=O)N(C)Cc1cnn(C)c1 | -3.73 | 10.8 | -11.8 | 16.5 | 4.81 | 0.401 | -2.52 | 11.9 | 6.4 | 16.1 | -9.07 |
| O=C(NCc1cc(=O)n2c(n1)CN(CC1CCOC1)CCC2)C1CC1 (stereo not given) | 0.233 | 2.74 | -1.09 | 5.91 | 6.35 | -0.399 | 6.76 | -4.97 | 3.12 | 11.1 | -3.69 |
| Cc1ccccc1-c1cncc(C2CCN(C)CC2)n1 | -3.38 | -6.76 | 8.25 | 2.29 | 5.73 | -1.62 | -0.624 | -1.24 | 5.38 | 3.9 | -11.8 |
